# Experimental data published in PMC7862700, “An all-to-all approach to the identification of sequence-specific readers for epigenetic DNA modifications on cytosine”.
# Key:
# Experiment in all cases: DAPPL (digital affinity profiling via proximity ligation, sequencing); 10 mM Tris-HCl pH 7.5, 50 mM NaCl, 1 mM DTT, 4% glycerol, room temperature, 30 min; GST-TFs on glutathione beads, 16-mer random dsDNA library, 0.1% formaldehyde crosslink after washing; high values mean tight binding
# [1] = biological target: T1, FEV (Homo sapiens, UniProt Q99581 1-238); conditions: protein: recombinant; tags: N-terminal GST; dsDNA, one strand shown
# T1 sequence: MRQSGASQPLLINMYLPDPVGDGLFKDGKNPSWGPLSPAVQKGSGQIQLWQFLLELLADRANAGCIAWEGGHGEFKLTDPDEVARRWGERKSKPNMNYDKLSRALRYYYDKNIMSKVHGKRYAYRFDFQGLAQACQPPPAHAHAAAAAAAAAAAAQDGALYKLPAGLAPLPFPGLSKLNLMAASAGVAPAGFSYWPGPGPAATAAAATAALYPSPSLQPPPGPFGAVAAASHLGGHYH
# Procedure, shortened: (§1)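 Sequencing on an Illumina NextSeq500 followed washing, crosslinking with 0.1% formaldehyde, proximity ligation (BsaI/T4 ligase, 1 h, 37 °C) and PCR amplification of pools that had been incubated for 30 min at room temperature with 200 nmole of a random double-stranded 16-mer DNA library in Tris/NaCl/DTT/glycerol buffer. Each pool held DNA-barcoded human transcription factors, expressed in yeast as GST fusions and captured on glutathione beads, plus a tag-only sample. Binding signal is a hexamer's read frequency for a factor divided by its frequency in the tag-only sample.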
# [2] = biological target: ETV5 (Homo sapiens, UniProt P41161 1-510); conditions: protein: recombinant; tags: N-terminal GST; dsDNA, one strand shown
# Sequence of ETV5 (P41161 whole entry): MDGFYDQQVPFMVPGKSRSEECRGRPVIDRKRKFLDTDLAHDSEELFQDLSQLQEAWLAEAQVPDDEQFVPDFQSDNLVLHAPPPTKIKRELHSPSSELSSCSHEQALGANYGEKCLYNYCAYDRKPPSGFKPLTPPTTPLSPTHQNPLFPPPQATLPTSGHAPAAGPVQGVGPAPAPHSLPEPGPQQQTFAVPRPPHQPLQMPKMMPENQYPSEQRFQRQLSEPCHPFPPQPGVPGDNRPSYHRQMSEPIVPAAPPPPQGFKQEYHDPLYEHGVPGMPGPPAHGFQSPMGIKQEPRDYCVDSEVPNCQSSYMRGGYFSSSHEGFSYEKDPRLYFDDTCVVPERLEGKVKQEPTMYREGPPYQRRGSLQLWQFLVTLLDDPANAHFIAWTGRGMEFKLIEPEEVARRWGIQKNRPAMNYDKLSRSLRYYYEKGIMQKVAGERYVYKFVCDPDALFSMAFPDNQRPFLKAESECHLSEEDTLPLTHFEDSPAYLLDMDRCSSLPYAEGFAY
# Procedure, shortened: as §1
# [3] = biological target: HSF1 (Homo sapiens, UniProt Q00613 1-529); conditions: protein: recombinant; tags: N-terminal GST; chain copies: 3; dsDNA, one strand shown
# Sequence of HSF1 (Q00613 whole entry): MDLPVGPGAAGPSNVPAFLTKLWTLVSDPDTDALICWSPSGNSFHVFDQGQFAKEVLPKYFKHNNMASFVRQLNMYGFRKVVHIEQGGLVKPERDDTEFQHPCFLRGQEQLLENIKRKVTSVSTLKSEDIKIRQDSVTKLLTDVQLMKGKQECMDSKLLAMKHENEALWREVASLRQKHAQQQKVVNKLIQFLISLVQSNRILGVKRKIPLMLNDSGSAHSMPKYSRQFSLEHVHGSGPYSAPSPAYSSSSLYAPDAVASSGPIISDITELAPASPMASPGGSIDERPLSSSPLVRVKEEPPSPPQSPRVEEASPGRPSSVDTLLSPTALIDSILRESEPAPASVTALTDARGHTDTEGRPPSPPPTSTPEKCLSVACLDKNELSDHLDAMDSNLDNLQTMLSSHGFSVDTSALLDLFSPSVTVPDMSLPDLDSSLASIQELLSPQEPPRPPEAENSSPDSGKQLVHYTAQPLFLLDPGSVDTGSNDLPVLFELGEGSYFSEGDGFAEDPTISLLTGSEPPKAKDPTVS
# Procedure, shortened: as §1
# [4] = biological target: T2, SPIC (Homo sapiens, UniProt Q8N5J4 1-248); conditions: protein: recombinant; tags: N-terminal GST; dsDNA, one strand shown
# T2 sequence: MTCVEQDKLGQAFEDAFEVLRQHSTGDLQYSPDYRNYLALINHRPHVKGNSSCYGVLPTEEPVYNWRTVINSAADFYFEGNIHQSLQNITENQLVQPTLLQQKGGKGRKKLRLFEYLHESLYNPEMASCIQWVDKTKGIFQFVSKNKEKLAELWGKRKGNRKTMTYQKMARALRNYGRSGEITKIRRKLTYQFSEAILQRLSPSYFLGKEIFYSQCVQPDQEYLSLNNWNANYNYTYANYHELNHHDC
# Procedure, shortened: as §1
# [5] = biological target: ELF4 (Homo sapiens, UniProt Q99607 1-663); conditions: protein: recombinant; tags: N-terminal GST; dsDNA, one strand shown
# Sequence of ELF4 (Q99607 whole entry): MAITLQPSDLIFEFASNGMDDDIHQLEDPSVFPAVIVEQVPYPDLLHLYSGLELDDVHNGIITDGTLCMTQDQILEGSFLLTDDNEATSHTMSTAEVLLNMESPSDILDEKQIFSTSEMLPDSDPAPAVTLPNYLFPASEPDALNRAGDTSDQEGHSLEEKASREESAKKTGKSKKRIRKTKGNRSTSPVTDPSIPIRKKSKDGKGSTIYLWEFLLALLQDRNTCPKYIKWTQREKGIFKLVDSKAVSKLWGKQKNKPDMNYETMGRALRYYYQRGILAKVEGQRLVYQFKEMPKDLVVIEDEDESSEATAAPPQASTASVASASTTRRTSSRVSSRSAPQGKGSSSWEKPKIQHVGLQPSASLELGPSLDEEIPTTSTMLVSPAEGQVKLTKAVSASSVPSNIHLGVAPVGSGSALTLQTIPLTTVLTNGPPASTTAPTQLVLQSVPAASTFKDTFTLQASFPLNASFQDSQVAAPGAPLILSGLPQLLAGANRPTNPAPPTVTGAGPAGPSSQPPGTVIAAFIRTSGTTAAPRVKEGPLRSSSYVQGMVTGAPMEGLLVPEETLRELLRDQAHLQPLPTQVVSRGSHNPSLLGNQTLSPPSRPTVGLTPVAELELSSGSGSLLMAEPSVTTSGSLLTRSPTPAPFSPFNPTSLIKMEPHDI
# Procedure, shortened: as §1
# [6] = biological target: T3, ELK4 (Homo sapiens, UniProt P28324-2 1-405); conditions: protein: recombinant; tags: N-terminal GST; dsDNA, one strand shown
# T3 sequence: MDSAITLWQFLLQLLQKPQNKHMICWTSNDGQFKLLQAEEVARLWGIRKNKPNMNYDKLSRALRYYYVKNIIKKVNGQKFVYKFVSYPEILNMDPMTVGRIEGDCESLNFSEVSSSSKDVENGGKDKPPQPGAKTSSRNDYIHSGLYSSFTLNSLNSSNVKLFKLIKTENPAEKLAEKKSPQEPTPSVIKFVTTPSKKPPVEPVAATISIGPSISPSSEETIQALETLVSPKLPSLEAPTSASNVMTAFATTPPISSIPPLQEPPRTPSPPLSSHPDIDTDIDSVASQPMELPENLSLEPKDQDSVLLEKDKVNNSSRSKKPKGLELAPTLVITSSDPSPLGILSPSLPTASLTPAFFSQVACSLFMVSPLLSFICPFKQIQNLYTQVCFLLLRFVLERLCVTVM
# Procedure, shortened: as §1
# [7] = biological target: T4, ETV2 (Homo sapiens, UniProt O00321 1-342); conditions: protein: recombinant; tags: N-terminal GST; dsDNA, one strand shown
# T4 sequence: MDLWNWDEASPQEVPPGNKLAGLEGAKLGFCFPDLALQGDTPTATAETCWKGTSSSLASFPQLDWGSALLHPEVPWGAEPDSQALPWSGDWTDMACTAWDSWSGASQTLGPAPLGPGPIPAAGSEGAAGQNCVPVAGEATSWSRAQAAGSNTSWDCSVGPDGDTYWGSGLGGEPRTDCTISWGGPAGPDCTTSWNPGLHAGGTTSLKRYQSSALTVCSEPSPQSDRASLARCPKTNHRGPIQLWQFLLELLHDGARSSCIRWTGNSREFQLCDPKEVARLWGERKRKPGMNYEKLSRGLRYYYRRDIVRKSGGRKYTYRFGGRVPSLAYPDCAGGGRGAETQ
# Procedure, shortened: as §1
# [8] = biological target: T5, ELF3 (Homo sapiens, UniProt P78545 1-371); conditions: protein: recombinant; tags: N-terminal GST; dsDNA, one strand shown
# T5 sequence: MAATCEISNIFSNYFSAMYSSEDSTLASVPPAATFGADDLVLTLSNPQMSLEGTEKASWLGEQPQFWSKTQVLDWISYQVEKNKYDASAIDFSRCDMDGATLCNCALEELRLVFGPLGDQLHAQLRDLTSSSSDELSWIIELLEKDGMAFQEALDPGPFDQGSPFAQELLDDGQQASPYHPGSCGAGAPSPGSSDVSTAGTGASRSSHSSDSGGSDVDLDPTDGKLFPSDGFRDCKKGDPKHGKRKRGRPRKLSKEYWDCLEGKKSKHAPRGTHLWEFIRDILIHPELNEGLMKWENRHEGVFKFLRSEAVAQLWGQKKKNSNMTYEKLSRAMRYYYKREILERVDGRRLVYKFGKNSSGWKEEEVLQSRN
# Procedure, shortened: as §1
# [9] = biological target: CRX (Homo sapiens, UniProt O43186 1-299); conditions: protein: recombinant; tags: N-terminal GST; dsDNA, one strand shown
# Sequence of CRX (O43186 whole entry): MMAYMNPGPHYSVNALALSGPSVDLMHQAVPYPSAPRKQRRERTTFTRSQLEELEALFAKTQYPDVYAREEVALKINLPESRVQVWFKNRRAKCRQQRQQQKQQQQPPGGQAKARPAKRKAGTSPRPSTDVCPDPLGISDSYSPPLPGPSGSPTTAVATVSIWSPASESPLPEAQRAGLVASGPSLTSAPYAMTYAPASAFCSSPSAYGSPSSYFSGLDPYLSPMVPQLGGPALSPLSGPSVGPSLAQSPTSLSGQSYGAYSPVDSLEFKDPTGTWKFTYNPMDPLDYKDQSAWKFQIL
# Procedure, shortened: as §1
# [10] = biological target: ETV1 (Homo sapiens, UniProt P50549 1-477); conditions: protein: recombinant; tags: N-terminal GST; dsDNA, one strand shown
# Sequence of ETV1 (P50549 whole entry): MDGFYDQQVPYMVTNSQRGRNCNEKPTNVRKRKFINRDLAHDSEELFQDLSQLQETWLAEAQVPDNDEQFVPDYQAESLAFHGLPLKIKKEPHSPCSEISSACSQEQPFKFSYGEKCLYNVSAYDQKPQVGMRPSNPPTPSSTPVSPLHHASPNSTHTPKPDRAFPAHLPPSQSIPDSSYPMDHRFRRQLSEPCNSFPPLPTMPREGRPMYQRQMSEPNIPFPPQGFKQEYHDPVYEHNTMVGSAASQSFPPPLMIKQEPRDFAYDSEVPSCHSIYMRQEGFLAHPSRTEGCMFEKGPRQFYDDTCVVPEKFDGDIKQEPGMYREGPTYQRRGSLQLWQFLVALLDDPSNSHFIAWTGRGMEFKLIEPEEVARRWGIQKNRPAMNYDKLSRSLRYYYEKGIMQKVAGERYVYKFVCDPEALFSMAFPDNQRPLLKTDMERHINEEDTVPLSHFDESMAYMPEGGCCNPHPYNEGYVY
# Procedure, shortened: as §1
# [11] = biological target: T6, ERF (Homo sapiens, UniProt P50548 1-548); conditions: protein: recombinant; tags: N-terminal GST; dsDNA, one strand shown
# T6 sequence: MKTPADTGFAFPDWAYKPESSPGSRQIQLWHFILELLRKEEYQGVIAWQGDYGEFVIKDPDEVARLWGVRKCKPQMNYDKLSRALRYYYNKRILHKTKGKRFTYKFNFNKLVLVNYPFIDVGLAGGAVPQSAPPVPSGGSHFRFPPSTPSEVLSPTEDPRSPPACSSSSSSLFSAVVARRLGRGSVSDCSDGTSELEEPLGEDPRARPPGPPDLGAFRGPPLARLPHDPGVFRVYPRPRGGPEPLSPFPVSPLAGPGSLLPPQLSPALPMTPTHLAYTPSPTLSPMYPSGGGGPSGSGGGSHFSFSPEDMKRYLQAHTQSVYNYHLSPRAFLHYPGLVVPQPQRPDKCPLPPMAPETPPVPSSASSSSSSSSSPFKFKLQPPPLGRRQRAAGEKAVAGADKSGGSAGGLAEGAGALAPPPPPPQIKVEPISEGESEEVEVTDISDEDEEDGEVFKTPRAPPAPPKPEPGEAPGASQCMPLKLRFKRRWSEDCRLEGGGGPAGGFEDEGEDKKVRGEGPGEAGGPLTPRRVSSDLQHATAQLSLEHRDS
# Procedure, shortened: as §1
# [12] = biological target: T7, ETV3L (Homo sapiens, UniProt Q6ZN32 1-361); conditions: protein: recombinant; tags: N-terminal GST; dsDNA, one strand shown
# T7 sequence: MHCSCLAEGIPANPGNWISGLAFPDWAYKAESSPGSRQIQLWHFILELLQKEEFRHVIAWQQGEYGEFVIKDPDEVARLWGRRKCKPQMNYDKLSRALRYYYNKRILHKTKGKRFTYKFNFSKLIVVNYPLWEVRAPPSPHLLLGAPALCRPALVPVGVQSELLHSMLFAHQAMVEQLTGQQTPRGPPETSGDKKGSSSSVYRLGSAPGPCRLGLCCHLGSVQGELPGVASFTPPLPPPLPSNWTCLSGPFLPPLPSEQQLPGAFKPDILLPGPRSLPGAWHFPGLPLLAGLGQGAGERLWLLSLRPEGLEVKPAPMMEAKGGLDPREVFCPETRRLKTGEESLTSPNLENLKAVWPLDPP
# Procedure, shortened: as §1
# [13] = biological target: T8, ETS2 (Homo sapiens, UniProt P15036 1-469); conditions: protein: recombinant; tags: N-terminal GST; dsDNA, one strand shown
# T8 sequence: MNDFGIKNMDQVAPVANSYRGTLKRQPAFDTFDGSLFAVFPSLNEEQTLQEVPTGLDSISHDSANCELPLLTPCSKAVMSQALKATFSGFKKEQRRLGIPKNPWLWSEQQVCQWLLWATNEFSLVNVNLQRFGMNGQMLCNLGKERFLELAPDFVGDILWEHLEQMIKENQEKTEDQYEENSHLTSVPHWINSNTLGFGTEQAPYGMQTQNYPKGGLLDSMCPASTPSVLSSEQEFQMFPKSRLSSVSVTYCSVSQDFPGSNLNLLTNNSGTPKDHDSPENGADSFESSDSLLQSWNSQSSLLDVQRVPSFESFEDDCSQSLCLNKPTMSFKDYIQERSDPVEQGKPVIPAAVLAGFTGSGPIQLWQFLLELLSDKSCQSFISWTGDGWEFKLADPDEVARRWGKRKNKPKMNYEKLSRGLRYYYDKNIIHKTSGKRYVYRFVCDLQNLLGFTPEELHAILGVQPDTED
# Procedure, shortened: as §1
# [14] = biological target: T9, SPDEF (Homo sapiens, UniProt O95238 1-335); conditions: protein: recombinant; tags: N-terminal GST; dsDNA, one strand shown
# T9 sequence: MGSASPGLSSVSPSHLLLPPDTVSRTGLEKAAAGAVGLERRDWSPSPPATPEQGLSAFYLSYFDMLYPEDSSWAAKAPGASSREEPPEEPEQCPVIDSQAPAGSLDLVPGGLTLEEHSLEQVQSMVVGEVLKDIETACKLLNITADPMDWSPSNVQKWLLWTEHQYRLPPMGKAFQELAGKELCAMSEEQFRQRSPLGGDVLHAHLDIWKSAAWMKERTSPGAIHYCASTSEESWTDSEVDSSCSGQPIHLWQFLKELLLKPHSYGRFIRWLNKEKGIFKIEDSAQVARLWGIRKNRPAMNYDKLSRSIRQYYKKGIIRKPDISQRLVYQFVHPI
# Procedure, shortened: as §1
# [15] = biological target: T10, ETV7 (Homo sapiens, UniProt Q9Y603 1-341); conditions: protein: recombinant; tags: N-terminal GST; dsDNA, one strand shown
# T10 sequence: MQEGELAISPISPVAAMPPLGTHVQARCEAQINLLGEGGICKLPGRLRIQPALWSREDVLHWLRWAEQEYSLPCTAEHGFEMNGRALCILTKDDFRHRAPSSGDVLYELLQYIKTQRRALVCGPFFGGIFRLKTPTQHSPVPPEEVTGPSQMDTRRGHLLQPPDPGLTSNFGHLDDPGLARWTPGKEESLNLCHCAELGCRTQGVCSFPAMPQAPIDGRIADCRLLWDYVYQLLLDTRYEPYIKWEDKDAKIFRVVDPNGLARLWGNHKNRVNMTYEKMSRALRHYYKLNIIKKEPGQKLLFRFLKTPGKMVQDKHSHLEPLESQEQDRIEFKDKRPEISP
# Procedure, shortened: as §1
# [16] = biological target: T11, ELF5 (Homo sapiens, UniProt Q9UKW6-2 1-255); conditions: protein: recombinant; tags: N-terminal GST; dsDNA, one strand shown
# T11 sequence: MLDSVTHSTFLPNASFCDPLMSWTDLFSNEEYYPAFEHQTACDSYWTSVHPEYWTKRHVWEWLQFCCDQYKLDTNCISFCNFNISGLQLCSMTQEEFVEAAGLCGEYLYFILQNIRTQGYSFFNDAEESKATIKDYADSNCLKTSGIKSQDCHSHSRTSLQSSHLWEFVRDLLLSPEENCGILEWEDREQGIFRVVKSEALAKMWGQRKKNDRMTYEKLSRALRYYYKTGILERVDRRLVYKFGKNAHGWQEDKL
# Procedure, shortened: as §1
# [17] = biological target: T12, ETV3 (Homo sapiens, UniProt P41162-2 1-143); conditions: protein: recombinant; tags: N-terminal GST; dsDNA, one strand shown
# T12 sequence: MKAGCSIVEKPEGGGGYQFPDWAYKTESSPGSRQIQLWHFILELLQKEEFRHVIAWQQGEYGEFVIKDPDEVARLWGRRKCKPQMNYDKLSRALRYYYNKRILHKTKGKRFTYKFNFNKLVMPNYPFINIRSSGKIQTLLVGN
# Procedure, shortened: as §1
# [18] = biological target: ETV6 (Homo sapiens, UniProt P41212 1-452); conditions: protein: recombinant; tags: N-terminal GST; dsDNA, one strand shown
# Sequence of ETV6 (P41212 whole entry): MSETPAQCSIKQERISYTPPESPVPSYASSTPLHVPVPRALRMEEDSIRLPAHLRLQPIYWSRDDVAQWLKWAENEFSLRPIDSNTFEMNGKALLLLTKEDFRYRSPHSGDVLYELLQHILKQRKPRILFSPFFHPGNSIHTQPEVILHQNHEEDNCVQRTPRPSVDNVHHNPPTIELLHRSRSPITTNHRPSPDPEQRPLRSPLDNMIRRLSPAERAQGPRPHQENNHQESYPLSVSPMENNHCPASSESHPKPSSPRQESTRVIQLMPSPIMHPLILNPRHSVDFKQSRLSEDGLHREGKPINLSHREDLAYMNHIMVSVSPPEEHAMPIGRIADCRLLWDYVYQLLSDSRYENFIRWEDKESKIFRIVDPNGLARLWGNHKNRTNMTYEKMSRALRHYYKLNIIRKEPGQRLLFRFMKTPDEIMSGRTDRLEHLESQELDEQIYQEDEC
# Procedure, shortened: as §1
sequence,measurement,setting,value
CTAAGC,binding signal,[1],"1.05 fold enrichment (6-mer frequency, TF over GST control)"
same,binding signal,[2],"1.05 fold enrichment (6-mer frequency, TF over GST control)"
same,binding signal,[3],"1.56 fold enrichment (6-mer frequency, TF over GST control)"
same,binding signal,[4],"1.08 fold enrichment (6-mer frequency, TF over GST control)"
same,binding signal,[5],"1.09 fold enrichment (6-mer frequency, TF over GST control)"
same,binding signal,[6],"1.16 fold enrichment (6-mer frequency, TF over GST control)"
same,binding signal,[7],"1.17 fold enrichment (6-mer frequency, TF over GST control)"
same,binding signal,[8],"1.12 fold enrichment (6-mer frequency, TF over GST control)"
same,binding signal,[9],"2.45 fold enrichment (6-mer frequency, TF over GST control)"
same,binding signal,[10],"1.06 fold enrichment (6-mer frequency, TF over GST control)"
same,binding signal,[11],"1.14 fold enrichment (6-mer frequency, TF over GST control)"
same,binding signal,[12],"1.09 fold enrichment (6-mer frequency, TF over GST control)"
same,binding signal,[13],"1.15 fold enrichment (6-mer frequency, TF over GST control)"
same,binding signal,[14],"1.06 fold enrichment (6-mer frequency, TF over GST control)"
same,binding signal,[15],"1.04 fold enrichment (6-mer frequency, TF over GST control)"
same,binding signal,[16],"1.07 fold enrichment (6-mer frequency, TF over GST control)"
same,binding signal,[17],"1.07 fold enrichment (6-mer frequency, TF over GST control)"
same,binding signal,[18],"1.08 fold enrichment (6-mer frequency, TF over GST control)"
